Data as given in the antibiotic and cytotoxicity screens of Wong et al. (2023).
Hit rate of the full screen: of about 39,000 compounds, about 1,500 (3.8%) were called active. This is one part of a sample in which actives are shown more often than they occur.

System: HSkMC (human skeletal muscle cells)
Assay: cytotoxicity call (relative viability < 0.9)
Details: 10 µM

Compound	cytotoxicity call
C[C@@H]1CN([C@H](C)CO)C(=O)c2cc(NC(=O)C3CCCCC3)ccc2O[C@@H](C)CCCCO[C@@H]1CN(C)C(=O)Nc1cccc2ccccc12	active
COc1ccc(NC(=O)Nc2ccc3c(c2)C(=O)N([C@@H](C)CO)C[C@H](C)[C@@H](CN(C)Cc2ccc(C(F)(F)F)cc2)OCCCC[C@@H](C)O3)cc1	inactive
COCCn1cc2c(n1)[C@H](CNC(=O)COC)OCC2	inactive
C[C@H](CO)N1C[C@H](C)[C@H](CN(C)C(=O)Cc2ccccc2)OCCCC[C@H](C)Oc2ccc(NC(=O)Nc3ccc4c(c3)OCO4)cc2C1=O	inactive
COc1ccc2c3c(n(c2c1)C)[C@H](CO)N(Cc1ccccc1F)C[C@]13CN(C1)C(=O)C1CCOCC1	inactive
COc1ccc(S(=O)(=O)Nc2ccc3c(c2)C(=O)N([C@H](C)CO)C[C@H](C)[C@@H](CN(C)Cc2ccc(-c4ccccc4)cc2)O3)cc1	inactive
CC(C)NC(=O)Nc1ccc2c(c1)C(=O)N([C@H](C)CO)C[C@H](C)[C@H](CN(C)S(=O)(=O)c1cn(C)cn1)OCCCC[C@H](C)O2	inactive
C[C@@H]1CN([C@@H](C)CO)C(=O)c2cccc(NC(=O)c3ccncc3)c2O[C@H]1CN(C)Cc1ccc(-c2ccccc2)cc1	inactive
C[C@@H]1CN([C@@H](C)CO)C(=O)c2cc(NC(=O)Nc3ccc4c(c3)OCO4)ccc2O[C@@H](C)CCCCO[C@H]1CN(C)Cc1ccc(Cl)c(Cl)c1	inactive
C=CCOC(=O)[C@@H]1[C@@H]2C=C[C@@]3(O2)[C@@H]1C(=O)N(CCCCCCO)[C@H]3C(=O)N(CC=C)Cc1ccccc1	active
C[C@@H]1CN([C@@H](C)CO)C(=O)c2cccc(NC(=O)c3cnccn3)c2O[C@H]1CN(C)S(=O)(=O)c1ccc(Cl)cc1	inactive
Cc1ccc(S(=O)(=O)Nc2ccc3c(c2)CC(=O)N([C@H](C)CO)C[C@@H](C)[C@@H](CN(C)Cc2ccc(Cl)c(Cl)c2)O3)cc1	active
C[C@@H]1CN([C@H](C)CO)C(=O)c2c(c3ccccc3n2C)-c2ccccc2CO[C@@H]1CN(C)C(=O)Nc1cccc(Cl)c1Cl	active
CNS(=O)(=O)c1ccc(C)cc1	inactive
C[C@H]1CN([C@@H](C)CO)C(=O)c2cc(NC(=O)Nc3ccc(C(F)(F)F)cc3)ccc2O[C@H]1CN(C)Cc1ccc2c(c1)OCO2	inactive
